Screening data from PubChem.
RGS16-Gao: modulates binding between human RGS16 and Galphao; O15492+P09471; bead-based flow cytometry RGS16-Galphao binding, fluorescence; actives lie on both sides; binding response (% of control), % at 10 µM; 220,000 tested, 0.38% active;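 also: Galphao activated by GDP with aluminum fluoride before binding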
Avidin fluor: compound fluoresces at 488/530 nm on avidin beads. compound fluorescence 488/530 nm, flow cytometry; active compounds read high. AID 1775. fluorescence (KMESF) at 10 µM. 220,000 tested, 0.38% active; in the data active = fluorescence above about 47
GSH bead fluor: GSH bead compound fluorescence profile. 190,000 tested, 0.25% active. GSH beads flow cytometry, compound fluorescence 488/530 nm; active compounds read high. fluorescence (KMESF) at 10 µM; in the data active = fluorescence above about 89;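 also: glutathione beads carrying GST-tagged Bcl family fusion proteins plus one bare bead set; values are compound well signal with DMSO vehicle wells as background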
RGS8-Gao reg: regulators of human RGS8-Galphao interaction; multiplexed bead flow cytometry, RGS8-Galphao binding; actives lie on both sides; response (percent of control binding), % at 10 µM; 220,000 tested, 0.34% active; AID 1423; in the data active = response below about 60% or above about 140%; inactive = in between;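 also: Galphao activated as the GDP aluminium fluoride complex binding bead-coupled RGS8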
Target sequence (P09471 whole entry, looked up): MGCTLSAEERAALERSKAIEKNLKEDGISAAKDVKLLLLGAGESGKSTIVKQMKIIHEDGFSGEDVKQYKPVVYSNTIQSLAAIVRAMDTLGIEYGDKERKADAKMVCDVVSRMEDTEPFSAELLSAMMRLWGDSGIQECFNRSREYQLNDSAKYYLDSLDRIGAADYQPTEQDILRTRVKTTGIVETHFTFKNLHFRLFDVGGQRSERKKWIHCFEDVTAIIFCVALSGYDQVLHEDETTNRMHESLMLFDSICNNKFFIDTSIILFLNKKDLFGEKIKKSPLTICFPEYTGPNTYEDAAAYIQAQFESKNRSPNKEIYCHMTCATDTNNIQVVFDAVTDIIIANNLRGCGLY
RGS4-Gao reg: modulates binding of RGS4 to human Galphao. 220,000 tested, 0.33% active. Multiplexed bead flow cytometry; actives lie on both sides. AID 1415. P09471. binding response (% of control), % at 10 µM; in the data active = binding response below about 49% or above about 150%; inactive = in between;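 also: fluorescent Galphao activated with aluminum fluoride binding bead-coupled RGS4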
RGS7-Gao reg: modulates binding of RGS7 to human Galphao. P09471. Multiplexed bead flow cytometry; actives lie on both sides. 220,000 tested, 0.35% active. binding response (% of control), % at 10 µM; in the data active = binding response below about 49% or above about 150%; inconclusive = no clear call, values can overlap the other calls; inactive = in between;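 also: fluorescent Galphao held in activated GDP-AlF4 state binding bead-coupled RGS7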
RGS-Gao: regulators of human RGS4-Galphao interaction; multiplexed bead flow cytometry, RGS–Galpha-o binding; shares compounds with RGS16-Gao; RGS4–Galpha-o binding response, % at 10 µM; AID 1504; 1,600 tested, 99% active;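 also: fluorescently labeled Galpha-o bound to GDP with aluminium fluoride binding biotinylated RGS beads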
Avidin counter: counter-screen: compounds disrupting biotin binding to avidin beads | shares compounds with RGS16-Gao | streptavidin beads, fluorescein-biotin binding, flow cytometry | inhibition, % at 10 µM | 1,700 tested, under 10 active | AID 1783;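 active = inhibition above 50%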;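 also: median green fluorescence of gated singlet beads compared with DMSO control wells; 0% = DMSO wells and 100% = complete loss of bead fluorescence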
RGS8-Gao single: RGS8-Galphao interaction regulation, single point confirmation. shares compounds with RGS16-Gao. bead-based flow cytometry RGS8-Galphao binding, fluorescence; actives lie on both sides. binding response (% of control), % at 10 µM. 1,700 tested, 3% active. AID 1836; in the data active = binding response below about 72% or above about 130%; inactive = in between;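 also: Galphao activated as GDP AlF4 complex before binding bead RGS8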
RGS7-Gao single: confirmation of regulators of human RGS7-Galphao interaction | bead-based flow cytometry RGS7-Galphao binding; actives lie on both sides | AID 1837 | response (percent of control binding), % at 10 µM | 1,700 tested, 7.8% active | shares compounds with RGS16-Gao; in the data active = response below about 75% or above about 130%; inactive = in between;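 also: fluorescent Galphao activated with GDP and aluminum fluoride binding bead-coupled RGS7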
RGS16-Gao single: RGS16-Galphao interaction regulation, single point confirmation; shares compounds with RGS16-Gao; response (% of control binding), % at 10 µM; 1,700 tested, 4% active; bead-based flow cytometry, RGS16-Galphao binding; actives lie on both sides; in the data active = response below about 74% or above about 130%; inactive = in between;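 also: Galphao activated as the GDP aluminium fluoride complex binding bead-coupled RGS16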
RGS4-Gao single: confirmation of regulators of human RGS4-Galphao interaction | shares compounds with RGS16-Gao | 1,700 tested, 4% active | RGS4-Galphao binding, multiplexed bead flow cytometry; actives lie on both sides | binding response (% of control), % at 10 µM; in the data active = binding response below about 74% or above about 130%; inactive = in between
RGS19-Gao conf: confirmation of regulators of human RGS19-Galphao interaction; bead-based flow cytometry RGS19-Galphao binding; actives lie on both sides; response (percent of control binding), % at 10 µM; 1,700 tested, 5% active; AID 1841; shares compounds with RGS16-Gao; in the data active = response below about 50% or above about 160%; inactive = in between;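 also: 100% = no compound control and 0% = blank background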
Target sequence (P09471 whole entry, looked up): as above
Target sequence (P49795 whole entry, looked up): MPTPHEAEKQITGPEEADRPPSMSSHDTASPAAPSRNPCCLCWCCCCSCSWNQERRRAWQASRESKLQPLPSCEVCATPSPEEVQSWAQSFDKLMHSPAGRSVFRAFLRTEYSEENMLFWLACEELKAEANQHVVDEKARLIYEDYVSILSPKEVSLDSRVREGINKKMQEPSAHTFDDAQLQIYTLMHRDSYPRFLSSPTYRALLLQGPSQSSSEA
* = called active by the depositor; u = inconclusive; x = not tested or not shown; + = active, no number; [ ] = dose if it differs, or a comment. Sampled rows, rich in hits. Any-hit rate of the full collection: about 1.2%. Unless noted, no rule for the calls is given here.

SMILES | RGS16-Gao | Avidin fluor | GSH bead fluor | RGS8-Gao reg | RGS4-Gao reg | RGS7-Gao reg | RGS-Gao | Avidin counter | RGS8-Gao single | RGS7-Gao single | RGS16-Gao single | RGS4-Gao single | RGS19-Gao conf
O=C(NCC1CC1)NC(=O)c1c(F)cccc1Cl | 9.3* | 0 | x | 42.2* | 5.7* | u | x | 0.4 | 101.6 | 98.9 | 102.7 | 103.8 | 104.5
Cc1cccc(/C(N)=N/OC(=O)Cc2ccccc2)c1 | 100.9 | 8 | 20 | 102.0 | 103.6 | 110.1 | x | x | x | x | x | x | x
O=C(c1ccco1)N(CCC(c1ccccc1)c1ccco1)Cc1ccco1 (stereo unspecified) | 2.3* | -2 | 20 | 12.0* | 22.8* | 14.0* | x | 2.1 | 105.0 | 90.6 | 99.5 | 92.8 | 84.8
O=C(NCc1ccccc1Cl)NCc1ccccc1Cl | 46.4 | 2 | x | 62.0 | 43.1* | u | x | -0.6 | 102.6 | 103.1 | 107.1 | 99.2 | 109.0
Cc1cc(Cl)c(S(=O)(=O)N2CCN(c3ccc(F)cc3)CC2)cc1OCC(=O)NC1CCCCC1 | 101.3 | 20 | 34 | 100.5 | 101.2 | 111.2 | x | x | x | x | x | x | x
CC(=O)N1CCN(c2ccc(NCc3cccs3)cc2)CC1 | 30.5 | 3 | 18 | 45.7* | 49.6* | 40.3* | x | 1.4 | 105.2 | 103.5 | 101.3 | 99.4 | 108.0
COc1ccc(OC(=O)Nc2ccc([N+](=O)[O-])cc2OC)cc1 | 33.5 | 1 | x | 47.9* | 38.5* | u | x | 0.3 | 103.9 | 106.4 | 106.0 | 106.7 | 108.4
O=C(COC(=O)c1nc(-c2ccccc2)n(-c2cccc(C(F)(F)F)c2)n1)NCc1cccs1 | 98.2 | 7 | 17 | 99.4 | 95.0 | 97.1 | x | x | x | x | x | x | x
O=S(=O)(Nc1cc2nc3ccccc3nc2n1Cc1ccccc1)c1ccc(Cl)cc1 | 105.3 | 5 | 18 | 99.0 | 100.0 | 97.5 | x | x | x | x | x | x | x
N#Cc1cnn(-c2ccccc2)c1NC(=O)CN1CCN(c2ccccc2)CC1 | 104.6 | 7 | x | 100.1 | 105.3 | u | x | x | x | x | x | x | x
CCc1nccn1S(=O)(=O)c1cc(C)c(OC)cc1C | 113.2 | 5 | 17 | 106.2 | 102.0 | 103.5 | x | x | x | x | x | x | x
O=c1oc2ccccc2c(O)c1C=Nc1cccnc1 | 106.1 | 12 | 25 | 101.8 | 101.9 | 106.2 | x | x | x | x | x | x | x
CNC(=O)/C(=C\c1ccc2c(c1)OCO2)NC(=O)c1ccc(Br)cc1 | 71.5 | 8 | 16 | 92.1 | 99.0 | 96.3 | x | x | x | x | x | x | x
CCN(CC)NC(=S)Nc1ccccc1 | 115.0 | 11 | 35 | 106.9 | 106.1 | 105.0 | x | x | x | x | x | x | x
CC(Sc1cccc[n+]1[O-])C(=O)Nc1ccc(Oc2ccccc2)cc1 (stereo unspecified) | 97.7 | 10 | 9 | 97.4 | 99.9 | 98.7 | x | x | x | x | x | x | x
O=c1/c(=C/c2ccc(O)cc2)sc2nc3cc(Br)cnc3n12 | 95.5 | 19 | 10 | 100.1 | 97.3 | 102.1 | x | x | x | x | x | x | x
CC1=C(C(=O)OC(C)C)C(c2ccc(C)o2)C(C(=O)OC(C)C)=C(C)N1 | 102.5 | 7 | x | 99.9 | 102.5 | u | x | x | x | x | x | x | x
O=C(CNC(=O)c1ccccc1)Nc1cccc(C(F)(F)F)c1 | +[activator] | 560* | 211* | 193.1*[activator] | 762.3*[activator] | 845.4*[activator] | x | 2.9 | 94.6 | 72.2* | 84.8 | 83.0 | 63.7
COc1ccccc1C(O)P(=O)(OC(C)C)c1ccc(N(C)C)cc1 (stereo unspecified) | 97.3 | 7 | 65 | 103.8 | 99.2 | 100.9 | x | x | x | x | x | x | x
C=CCn1c(CNC(=O)c2ccccc2F)nnc1SCc1nc2ccccc2c(=O)[nH]1 | x | x | 10 | x | x | x | x | -0.8 | 98.0 | 96.4 | 97.2 | 97.1 | 89.5
CC1=NN(C(=O)CSCc2ccccc2)C(O)(c2ccc(Cl)cc2)C1 (stereo unspecified) | 51.9 | 5 | 13 | 58.7* | 56.6 | 49.3* | 56.6* | 0.3 | 102.4 | 104.7 | 104.5 | 102.8 | 106.8
COc1ccc(Nc2nc3[nH]c(=O)cc(O)c3s2)cc1 | 12.3* | 2 | 14 | 15.8* | 23.4* | 20.7* | x | -1.2 | 99.0 | 86.7 | 95.5 | 94.3 | 70.3
COc1cc2c(cc1NC(=S)NC(=O)/C=C/c1ccco1)oc1ccccc12 | 21.1* | 7 | 4 | 89.0 | 102.6 | 98.8 | 102.6* | 0.1 | 102.8 | 102.5 | 100.1 | 102.5 | 76.7
CC1=C(C(=O)NCc2ccccc2)C(c2cccs2)n2ncnc2N1 (stereo unspecified) | -63.1* | 3 | 4 | 79.1 | 69.4 | 80.7 | 69.4* | 0.6 | 98.4 | 99.8 | 101.1 | 100.1 | 102.0
Cc1ccc(C(=O)Nc2ccc(S(=O)(=O)N3CCOCC3)cc2)cc1 | 104.4 | 227* | 22 | 93.9 | 150.8*[activator] | 365.2*[activator] | x | -0.3 | 100.2 | 100.8 | 105.8 | 104.6 | 109.8
SMILES | RGS16-Gao | Avidin fluor | GSH bead fluor | RGS8-Gao reg | RGS4-Gao reg | RGS7-Gao reg | RGS-Gao | Avidin counter | RGS8-Gao single | RGS7-Gao single | RGS16-Gao single | RGS4-Gao single | RGS19-Gao conf
COc1ccc(-c2[nH]ncc2CN(C)CCN2CCOCC2)cc1F | -4.7* | -2 | 15 | 6.9* | -6.3* | -15.3* | x | -1.7 | 91.3 | 80.8 | 86.7 | 87.4 | 84.0
CCCCOC(=O)C(NC(=O)c1ccccc1)=C(C)C | -33.0* | x | 33 | 5.2* | -35.7* | -15.8* | x | -1.7 | 101.6 | 101.3 | 104.6 | 98.3 | 95.2
COc1cccc(CN2CCN(Cc3ccc4c(NC(C)=O)cccc4n3)CC2CCO)c1 (stereo unspecified) | 101.1 | 10 | 9 | 99.3 | 100.7 | 101.4 | x | x | x | x | x | x | x
COc1ccc(CCNC(=O)/C(=C/c2cccnc2)NC(=O)c2ccccc2)cc1 | 226.1*[activator] | 14 | 13 | 126.9 | 109.7 | 108.2 | 109.7* | -2.5 | 102.8 | 106.9 | 103.7 | 103.0 | 91.9
Cc1onc(-c2ccccc2Cl)c1C(=O)Nc1ccc(Cl)cn1 | 110.4 | 4 | x | 101.8 | 98.1 | u | x | x | x | x | x | x | x
CCOC(=O)c1c(NC(=O)COC)sc(C(C)=O)c1C | 111.2 | 11 | 54 | 100.8 | 104.5 | 104.1 | x | x | x | x | x | x | x
COc1ccccc1N1CCN(C(=O)c2c(-c3ccccc3Cl)noc2C)CC1 | -10.6* | 10 | 9 | 77.1 | 63.6 | 73.7 | 63.6* | 0.5 | 99.8 | 100.7 | 98.2 | 97.6 | 101.6
